Screening data deposited in PubChem by several laboratories.
Gli-Sufu antag: blocks Gli-Sufu signaling in a luciferase reporter. Sufu-KO-LIGHT fibroblasts, Gli luciferase reporter luminescence. 340,000 compounds, 0.74% hits. inhibition, % at 5 µM. AID 588413;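 active means inhibition above about 55%, limit read from the data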;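 further: 0% = DMSO-treated cells and 100% = wells with medium but no cells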
697 NFkB inh: inhibitors of the PMA/ionomycin-induced NF-kB reporter in 697 B cells; 330,000 compounds, 0.33% hits; inhibition, % at 4 µM; 697 B-cell NF-kB luciferase reporter, 16 h; in the data active means inhibition above about 35%
esBAF inh: SWI/SNF esBAF complex inhibition. mouse ES cells, Bmi1-luciferase knock-in reporter, 24 h; 100% = twice the neutral-well signal. reporter increase, % at 12.5 µM. 350,000 compounds, 2% hits; in the data active means activation above about 40%;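 further: 0% = median of the plate's neutral control wells and 100% = double that signal; a rise in the Bmi1 reporter signal indicates esBAF inhibition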
SMARCA2 act: SMARCA2 function activation, primary screen. AID 652017. activation, % at 9.1 µM. MG213 cells, MMTV-luciferase reporter, dexamethasone, overnight. 370,000 compounds, 1% hits; in the data active means activation above about 7.8%;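 further: 0% = vehicle wells and 100% = reference activator wells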
Jurkat NFkB inh: lowers PMA/ionomycin-induced NF-kB signal in Jurkat cells; PMA/ionomycin-induced NF-kB luciferase reporter, luminescence; inhibition, % at 4 µM; 330,000 compounds, 0.53% hits; in the data active means inhibition above about 50%
SMARCA2 act conf: confirmation of SMARCA2 (BRM) function activators; MG213 cells, MMTV-luciferase with dexamethasone, luminescence, overnight; MG213 cells expressing E1A, Rb sequestered; DMSO wells 0%, reference activator 100%; activation, % at 9.1 µM; shares compounds with SMARCA2 act; 3,500 compounds, 30% hits;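 active means activation above its plate's cutoff, the mean activation of tested wells plus 3 SD, cut at about 7.9% in these data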
GAL4-VP16 Luc: GAL4-VP16 reporter activation counter-screen | shares compounds with SMARCA2 act | HEK293 GAL4-VP16 pG5luc reporter, luciferase luminescence; scaled: DMSO wells 0%, SAHA wells 100% | activation, % at 9.1 µM | 3,500 compounds, 41% hits | AID 686939;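 active means activation above the solvent-only control well mean plus 3 SD, averaged across control plates, cut at about 5.2% in these data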
The depositor's hits bear a star; · = not tested or not shown. This is a sample that favours compounds with a hit; in the whole collection about 3.3% have one here.

SMILES | Gli-Sufu antag | 697 NFkB inh | esBAF inh | SMARCA2 act | Jurkat NFkB inh | SMARCA2 act conf | GAL4-VP16 Luc
C[C@@H]1CN([C@H](C)CO)C(=O)c2cc(NC(=O)C3CCCCC3)ccc2O[C@@H](C)CCCCO[C@@H]1CN(C)Cc1ccc(Cl)c(Cl)c1 | · | · | 0 | · | · | · | ·
O=C(O)C1C2C=CC(O2)C1C(=O)Nc1ccc2c(c1)OCCO2 (configuration not stated) | · | -25 | · | · | -6 | · | ·
Cc1csc(NC(=O)CSc2nnc(-c3ccc(Cl)cc3)n2N)n1 | -2 | 14 | 1 | 0 | -3 | · | ·
COc1ccc(NC(=O)N2C[C@@H]3[C@H](c4ccccc42)[C@@H](CO)N3C(=O)C2CC2)cc1 | · | · | 6 | · | · | · | ·
COc1ccc(/C(O)=C2/C(=O)C(=O)N(c3ccccn3)C2c2ccc(F)cc2)cc1 (configuration not stated) | -13 | -3 | 23 | 11* | -8 | 1 | 2
Cc1ccc(NC(=O)/C=C/c2ccc3c(c2)OCO3)nc1 | -108 | -93 | · | 9.3* | -104 | 12* | 6.6*
Cc1ccc(NC(=O)Cc2noc3ccccc23)nc1 | -15 | -26 | · | 9.3* | 15 | 7 | 3
c1ccc(Oc2nc(-c3ccccn3)nc3ccccc23)cc1 | -19 | -25 | · | 4 | -19 | · | ·
Cc1cccc(N=Nc2cnc(N)s2)c1 | -63 | -101 | · | 8.1* | -5 | 4 | 4
C[C@@H]1CN([C@H](C)CO)C(=O)Cc2cc(NS(=O)(=O)c3cccs3)ccc2O[C@H]1CN(C)Cc1ccc2c(c1)OCO2 | · | · | 5 | · | · | · | ·
COc1ncnc2c1oc1ccccc12 | -11 | -85 | 60* | 12* | -86 | 13* | 6.0*
COc1ccccc1-c1ccc2c(c1)O[C@H](CN(C)C(C)=O)[C@H](C)CN([C@@H](C)CO)S2(=O)=O | · | · | 3 | · | · | · | ·
Cc1nc(NC(=O)/C=C/c2ccccc2)sc1C(=O)N(C)C | -31 | -14 | · | 10* | -16 | 3 | 6.2*
COc1ccc(NC(=O)N(C)C[C@@H]2Oc3ccc(NC(=O)CCCCCC(=O)Nc4ccccc4N)cc3CC(=O)N([C@@H](C)CO)C[C@@H]2C)cc1 | · | · | 8 | · | · | · | ·
c1ccc2[nH]c(-c3ccncc3)nc2c1 | -10 | 11 | · | 9.5* | -20 | 1 | 2
C[C@H]1CCCCO[C@@H](CN(C)CC2CCCCC2)[C@@H](C)CN([C@@H](C)CO)C(=O)c2cc(NC(=O)CCC(F)(F)F)ccc2O1 | · | · | -1 | · | · | · | ·
O=C(NCc1cccs1)c1ccc([N+](=O)[O-])cc1Cl | -18 | -14 | · | 13* | 0 | 2 | 2
Cc1ccc(C(=O)O/N=C(\N)Cc2cccs2)cc1[N+](=O)[O-] | -3 | -17 | 28 | 8.2* | -13 | 3 | 3
COc1ccc(S(=O)(=O)Nc2cccc3c2O[C@@H](CN(C)S(=O)(=O)c2ccc(C)cc2)[C@H](C)CN([C@@H](C)CO)C3=O)cc1 | · | · | 0 | · | · | · | ·
O=C(Nc1cccnc1)C1CCN(S(=O)(=O)c2ccc(Cl)cc2)CC1 | -8 | -9 | · | -3 | 1 | · | ·
C[C@@H](NC(=O)[C@@H]1[C@@H](CO)[C@@H]2Cn3c(ccc(-c4ccncc4)c3=O)[C@H]1N2C)c1ccccc1 | · | · | -3 | · | · | · | ·
C[C@@H]1CCCCO[C@@H](CN(C)C(=O)c2ccccc2)[C@@H](C)CN([C@@H](C)CO)C(=O)c2cc(NS(=O)(=O)c3cccs3)ccc2O1 | · | · | -2 | · | · | · | ·
Cc1ccc(C(=O)Nc2ncc(C)s2)o1 | 11 | -38 | · | 4 | -73 | · | ·
CCOc1cc(/C=N/NC(=O)CNc2cccc(C)c2)ccc1OC(=O)c1ccccc1 | -12 | 31 | 9 | -2 | 2 | · | ·
COc1ccc(S(=O)(=O)NC2CCCCC2)cc1C(=O)N1CCCCC1 | -4 | 17 | 3 | -3 | -8 | · | ·
SMILES | Gli-Sufu antag | 697 NFkB inh | esBAF inh | SMARCA2 act | Jurkat NFkB inh | SMARCA2 act conf | GAL4-VP16 Luc
O=C(Nc1ccc(N2CCCC2)c(Cl)c1)c1cccc(-c2cc3ccccc3oc2=O)c1 | -5 | -22 | · | 1 | -11 | · | ·
O=C(N/N=C/c1sc(N2CCOCC2)nc1-c1ccccc1)c1ccccc1O | -1 | 29 | · | -3 | 9 | · | ·
CC(C)c1ccc(C2N3CC4([N+](=O)[O-])CN2CC([N+](=O)[O-])(C3)C4(C)C)cc1 (configuration not stated) | -8 | -14 | · | 13* | -1 | 0 | 0
COc1ccc(-c2oc3ccccc3c2C(=O)OCc2ccccc2)cc1 | -9 | -17 | 27 | 3 | -16 | · | ·
O=c1c2ccccc2nc2c3ccccc3c(NCCN3CCOCC3)nn12 | · | -19 | · | 33* | -36 | 45* | 0
CN(C(=O)c1ccco1)c1nc(-c2ccc(F)cc2)cs1 | -62 | -153 | 27 | 9.3* | -98 | 8.0* | 7.6*
COc1ccc2c(COC(=O)c3n[nH]c4ccccc34)cc(=O)oc2c1 | -71 | -36 | 46* | 9.5* | -79 | 6 | 11*
O=C(NCc1ccncc1)[C@H]1N[C@H]2c3ccc(/C=C/c4ccccc4)c(=O)n3C[C@H]2[C@@H]1CO | · | · | -5 | · | · | · | ·
O=S(=O)(c1ccc(C(F)(F)F)cc1)N1CCCc2nc(-c3ccc(Br)cc3)ccc21 | · | · | · | 15* | · | -3 | 5
C[C@@H](C(=O)N(C)C[C@@H]1OCc2ccccc2-c2ccccc2C(=O)N([C@@H](C)CO)C[C@@H]1C)c1ccccc1 | · | · | -1 | · | · | · | ·
O=C(NN=C1CCCCCCCCCCC1)c1ccccc1F | 0 | 0 | · | 17* | 12 | -1 | 2
COC(=O)Cn1c(CN2CCOCC2)nc2c1c(=O)n(C)c(=O)n2C | 3 | 3 | -5 | 8.3* | 18 | 1 | -1
COc1cccc(C(=O)Nc2ccc3c(c2)C(=O)N(C)C[C@@H](OC)[C@H](C)CN(C(=O)C2CC2)[C@H](C)CO3)c1 | · | · | -5 | · | · | · | ·
C[C@@H]1CCCCO[C@@H](CN(C)Cc2ccc(C(=O)Nc3ccccc3N)cc2)[C@@H](C)CN([C@H](C)CO)C(=O)c2cc(NC(=O)Nc3ccc4c(c3)OCO4)ccc2O1 | · | · | -10 | · | · | · | ·
O=C(C[C@@H]1CC[C@H](NC(=O)c2ccncc2)[C@@H](CO)O1)NCCc1ccncc1 | · | · | -1 | · | · | · | ·
Cc1ccc(O)c(C2=Nc3ccccc3N=C(c3cccc([N+](=O)[O-])c3)C2)c1 | 2 | -12 | · | 8.7* | -30 | 0 | 1
COc1cc(S(=O)(=O)N2CCOCC2)cc(C(=O)c2nccn2C)c1OC | -3 | 3 | 5 | 9.3* | 14 | -1 | 2
COc1cccc(-c2nc(N3CCN(C)CC3)c3ccccc3n2)c1O | 12 | -25 | 14 | 19* | -39 | 19* | 3
C[C@@H]1CN([C@H](C)CO)C(=O)c2cc(C#Cc3ccncc3)cnc2O[C@H]1CN(C)CC1CCCC1 | · | · | -1 | · | · | · | ·
CC(C)OCCCNC1=C(Cl)C(=O)c2ccccc2C1=O | 4 | -7 | · | 9.4* | 8 | 6 | 2
O=C(COc1ccccc1Br)NCc1ccco1 | -19 | -1 | 19 | 13* | -3 | 0 | 3
COc1ccc2noc3c2c1C(=O)c1ccccc1-3 | -9 | 7 | -3 | 16* | 7 | 8.4* | 2
